Hits are enriched below; roughly 1% of the tested compounds scored in any of these assays.
TSHR antagonist: blocks TSH signaling through the human TSH receptor; AID 504810; hit rate 0.2% among 330,000; TSHR-expressing cells, TSH-stimulated cAMP HTRF, 2 h; hits give low values; activity change, negative = inhibition, % at 11.5 µM;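 active = activity change below a set negative limit, meaning inhibition stronger than a set level, cut at about -70% in these data; inconclusive = activity change between two set negative limits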; note: % is set by controls: 0 for no effect and ±100 for the full control effect
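Antagonism was scored as loss of TSH-driven cAMP in TSHR cells, stimulated with 4nM TSH (EC80) for 2 hours at 37 deg C and detected by homogeneous HTRF competition immunoassay.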
FBPA coupling cs: inhibits coupling enzyme system, counter-screen for aldolase hits; activity change, negative = inhibition, % at 58.2 µM, hits read low; hit rate 0.67% among 290,000; AID 2472; coupling enzyme system counterscreen, AmpLite Red fluorescence; in the data active = activity change below about -30%; note: % is set by controls: 0 for no effect and ±100 for the full control effect
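Activity here indicates interference with the coupling reaction, not aldolase inhibition. Compounds at 57.5 uM final met coupling enzymes for 10 min at RT; substrate and AmpLite Red detection followed, with a 525/598 nm fluorescence read after 20 min.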
TR SRC2 fluor cs: counter-screen for TRb-SRC2 inhibitors: fluorescence interference. Potency, µM (highest dose often 106 µM), without a hit: at the highest dose fluorescence change, negative = quenching. hit rate 0.29% among 280,000. TRb/SRC2 Texas Red total fluorescence interference; active = well fitted curve in either direction with a large enough effect; inconclusive = small, poorly fitted or top-dose-only effect; note: potency is the fitted concentration of half-maximal effect; % is set by controls: 0 for no effect and ±100 for the full control effect
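Human TRb ligand-binding domain at 0.6 uM with 20 nM Texas Red SRC2 peptide in Tris buffer containing 1 uM T3 and 5% DMSO, incubated with compound 5 h at ambient temperature. Total fluorescence (555/632 nm) calculated as parallel + 2 × perpendicular.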
TCR act: activators of T cell receptors. primary human leukocytes, anti-CD3, IL-2 HTRF, 48 h. Potency, µM (highest dose often 9.22 µM), for the others: at the highest dose activation of IL-2 secretion, usual class: activators. 330,000 tested, under 10 active; note: % of control where 0% means no effect
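48 hr co-incubation of compounds, a-CD3 beads and primary human leukocytes; IL-2 quantified homogeneously by HTRF with anti-IL-2 K and d2 conjugates.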
NPSR antag: blocks cAMP signaling of the human neuropeptide S receptor. CHO-NPSR cells, cAMP TR-FRET, antagonist mode. Potency, µM (top dose mostly 38.3 µM), for the others: at the highest dose activity change, negative = inhibition, hits mostly inhibitors. hit rate 1% among 220,000. AID 1461; note: potency is the fitted concentration of half-maximal effect; % is set by controls: 0 for no effect and ±100 for the full control effect; nearly all actives have a fitted effect of over 50% in size
TRb SRC2 PPI: disrupts binding of human TR beta to SRC2; P10828; TRbeta-SRC2 peptide binding, fluorescence polarization; receptor liganded with 1 µM T3; Potency, µM (series often up to 106 µM), without a hit: at the highest dose activity change, negative = inhibition, most hits filed as inhibitors; hit rate 0.065% among 280,000; AID 1469;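 note: potency is the fitted concentration of half-maximal effect; plate controls were bound peptide for no effect and peptide without receptor for full effect; nearly all actives have a fitted effect of over 50% in size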
Target sequence (P10828 whole entry, looked up): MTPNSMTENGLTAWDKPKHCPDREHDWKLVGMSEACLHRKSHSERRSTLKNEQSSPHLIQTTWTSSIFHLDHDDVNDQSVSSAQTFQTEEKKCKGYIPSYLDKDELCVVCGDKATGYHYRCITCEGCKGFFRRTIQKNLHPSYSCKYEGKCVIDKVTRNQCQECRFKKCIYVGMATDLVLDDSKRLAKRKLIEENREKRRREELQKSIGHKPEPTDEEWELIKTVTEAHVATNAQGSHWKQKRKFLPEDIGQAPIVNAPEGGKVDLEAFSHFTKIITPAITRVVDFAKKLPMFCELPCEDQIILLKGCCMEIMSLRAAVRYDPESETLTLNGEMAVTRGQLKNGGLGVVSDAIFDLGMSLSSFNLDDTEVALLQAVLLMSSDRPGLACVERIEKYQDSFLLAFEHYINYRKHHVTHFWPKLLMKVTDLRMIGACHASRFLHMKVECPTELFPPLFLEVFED
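Binding of a 20-amino-acid Texas Red SRC2 peptide (20 nM) to TRb ligand-binding domain (0.6 uM) with agonist T3 at 1 uM was followed by fluorescence polarization after a 5 hr room-temperature incubation.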
* hit, by the source's call; ? = inconclusive; · = not tested or not shown; ! = not confirmed by another sample; [ ] = remark or other dose. Unless noted, calls come from the whole dose curve; as a rule, active = well fitted curve in the direction sought with a large enough effect; inconclusive = small, poorly fitted or top-dose-only effect, or another doubt; inactive = no such curve, though single readings can be large; an effect the other way counts as inactive or inconclusive.

SMILES	TSHR antagonist	FBPA coupling cs	TR SRC2 fluor cs	TCR act	NPSR antag	TRb SRC2 PPI
CC1=C(c2ccc(C)c(C)c2)S(=O)(=O)N=C1N1CCC(C(=O)N2CCC(C)CC2)CC1	·	·	1%	·	·	-3%
O=C(c1ccc2c(c1)CCN2S(=O)(=O)c1ccc(Cl)cc1)N1CCN(c2ccc(F)cc2)CC1	·	·	-1%	·	·	-9%
O=C(C1CCC1)N1CCc2cc(S(=O)(=O)N3CCN(c4ccccc4)CC3)ccc21	·	·	0%	·	·	-2%
O=C(/C=C/c1cccc(Cl)c1)c1ccc([N+](=O)[O-])o1	-81*	·	·	-5%	·	·
COc1cccc(CNCCSc2nnnn2-c2ccccc2)c1OC	·	·	6%	·	·	-2%
N#Cc1c(C(F)(F)F)cc(C2CC2)nc1N1CCCC1	26	-34*	-6%	0%	-17%[46.1 µM]	-2%
CCc1cc(CNC(=O)CC2C(=O)NCCN2Cc2ccc(-c3ccccc3)cc2)on1 (configuration not stated)	-113*	1	·	-7%	·	·
Cc1ccc(C)c(NC(=O)N2CCN(C(=O)c3nsc4ccccc34)CC2)c1	·	·	0%	·	·	3%
Cc1ccc2c(c1)-c1nc(-c3ccc(Cl)cc3)cc(-c3coc4ccccc4c3=O)c1CO2	·	·	10µM*[quencher]	·	·	0%
Cc1cccc(N2CCN(c3nc4ccc(C(=O)c5ccccc5)cc4n4cnnc34)CC2C)c1 (configuration not stated)	·	·	-1%	·	·	-2%
COc1cc(C(=O)O/N=C2\C=CC(=O)C(C)=C2)cc(OC)c1OC	7	-82*	-3%	1%	-9%[46.1 µM]	-3%
COc1cc(OC)cc(C(=O)NC(=S)NNC(=O)Cc2cccs2)c1	36	0	0.32µM*[quencher]	0%[46.1 µM]	-6%	?
Cc1ccc(C)c(NC(=O)c2cc3ccccn3n2)c1	-5	-5	2%	-6%	-19%[46.1 µM]	3%
CCOc1ccc(NC(=O)N2CCC(CN3CCCCCC3)CC2)cc1	·	·	126µM*[quencher]	·	·	-29%
Cc1cccc(NC(=O)C(Cc2ccccc2)N2Cc3ccccc3C2=O)c1C (configuration not stated)	·	·	1%	·	·	-5%
Cc1[nH]c2ccc3ncccc3c2c1C	0	-39*	0%	20%[46.1 µM]	10%	7%
COc1ccccc1NC(=O)c1sc2nc(-c3cc4cc(Cl)ccc4oc3=O)[nH]c(=O)c2c1C	·	·	18µM*[quencher]	·	·	-11%
CC1=CC(=Nc2c(C)n(C)n(-c3ccccc3)c2=O)C=CC1=O	-13	-46*	28%	·	-59%	?
Cc1nn(C)c2c1c(-c1ccccc1)cc(=O)n2Cc1ccc(F)cc1	·	·	-2%	·	·	9%
COC(=O)CCCC1=CC2=C(c3ccccc3)C(=O)C(C)(OC(=O)C3CCCC3)C(=O)C2=CN1CC(C)C (configuration not stated)	1	-13	0%[11.2 µM]	2%	-20%	-4%[11.2 µM]
O=S(=O)(c1ccc(Cl)cc1)c1nc(-c2cccs2)oc1SCc1ccccc1F	·	·	1%	·	·	12%
COC(=O)C(C)Oc1ccc(Oc2ncc(C(F)(F)F)cc2Cl)cc1 (configuration not stated)	·	·	0%[201 µM]	·	·	2%[201 µM]
COc1ccccc1/C=N/NC(=O)CC(=O)NCc1ccccc1	24	-54*	4%	-6%	6%	7%
Cn1c2c(c(=O)n(C)c1=O)[C@@]1(C(=O)Nc3ccccc31)C(C#N)=C(N)O2	-3	-50*	2%	0%[46.1 µM]	-3%[46.1 µM]	-3%
Cc1ccc2c(c1)c1c(c(=O)n(Cc3ccccc3)c(=O)n1Cc1cccc(F)c1)n2C	·	·	-1%	·	·	-4%
SMILES	TSHR antagonist	FBPA coupling cs	TR SRC2 fluor cs	TCR act	NPSR antag	TRb SRC2 PPI
COc1cccc(C2C(C(=O)/C=C/c3ccco3)=C(O)C(=O)N2CCN2CCOCC2)c1 (configuration not stated)	3	-33*	1%	1%	-16%	-4%
CC(=O)c1cccc(NC(=O)c2c(-c3ccccc3)c(-c3ccccc3)nn(C)c2=O)c1	·	·	0%	·	·	0%
CC(C)N1C(=O)S/C(=C\c2ccc(-c3ccc(Cl)c(C(=O)O)c3)o2)C1=O	-27	1	·	·	·	·
CC1CCCN(C2=C(NS(=O)(=O)c3ccc(Cl)cc3)C(=O)c3ccccc3C2=O)C1 (configuration not stated)	8	-40*	4%	-6%[46.1 µM]	-46%	0%
Oc1ccc2oc3c(c2c1C=NCc1ccncc1)CCCC3	-34	-36*	-1%	11%	?	2%
Cc1cc(NC(=O)N2CCC(CN3CCOCC3)CC2)ccc1Br	·	·	79µM*[quencher]	·	·	-17%
CCOC(=O)c1cnc2ccc(OCC)cc2c1NCc1cccnc1	-3	-25	-2%	-1%[46.1 µM]	-24%	-3%
C=CC(C)(CCC=C(C)C)OC(C)=O (configuration not stated)	·	·	-4%[201 µM]	·	·	-3%[201 µM]
C/C(=N/Nc1ccc(C(=O)O)cc1)c1ccc(O)c(O)c1O	-3	-34*	-10%	1%	19%	-3%
O=C(/C=C/c1ccco1)NC(=S)Nc1ccc(O)c(-c2nc3ccccc3s2)c1	17	2	-11%	6%[46.1 µM]	1µM*	-5%
COC(=O)c1c(NC(=O)c2c(OC)cccc2OC)sc2c1CCCC2	·	·	-20%	·	·	8%
CC1=CC(=Nc2c(C)n(C)n(-c3ccccc3)c2=O)C=C(C)C1=O	-6	-48*	0%	11%[46.1 µM]	-35%	-8%
CCCCN(CCCC)CCCC	·	·	-3%[201 µM]	·	·	0%[201 µM]
CCOc1ccc(OCC)c(NS(=O)(=O)c2ccc3c(c2)CCCN3C(C)=O)c1	·	·	-33%	·	·	-2%
COc1cc(C(=O)ON=C2C=C(C)C(=O)C(C)=C2)cc(OC)c1OC	-2	-26	-2%[53 µM]	-4%[46.1 µM]	-13%	-2%[53 µM]
CN(C)N1C(N)=C(C#N)C(c2cccs2)C2=C1CC(C)(C)CC2=O (configuration not stated)	18	-46*	-2%	-8%	-15%	3%
Nc1ccc(N2CCOCC2)c2nonc12	-4	-48*	-7%	-2%	24%	?
CCC(Sc1nc2cc3c(cc2c(=O)n1CCCC(=O)NCc1ccc2c(c1)OCO2)OCO3)C(=O)NCCCOC (configuration not stated)	·	·	0%	·	·	0%
CCOC(=O)Nc1c(O)ccc2oc(C)c(-c3ccccc3)c12	7	-57*	-3%	2%	20%[46.1 µM]	-8%
COC(=O)CSc1nc(-c2ccccc2)cc(-c2ccco2)c1C#N	?	-32*	-3%	1%	?	4%
O=C(O)COc1ccc2nsnc2c1Cl	-2	1	1%	37%	13µM*	-6%
O=C(c1ccc2c(c1)N(Cc1ccc(Cl)cc1)C(=O)c1ccccc1S2=O)N1CCOCC1 (configuration not stated)	·	·	?	·	·	3%
OC(CN1c2ccccc2Sc2ccccc21)Cn1nnc2ccccc21 (configuration not stated)	-2	-7	-7%	·	-19%[46.1 µM]	3%

Screening results from PubChem BioAssay.
